# Inconclusive results are not listed. Unmarked numbers belong to inactive results. The source made the active and inactive calls. Calls follow the shape of the dose curve; as a rule, active = well fitted inhibition curve with a large enough effect; inconclusive = small, poorly fitted or top-dose-only effect; inactive = flat fitted curve, though single readings scatter.
# Test system: not listed separately
# Assay: qHTS profiling for inhibitors of Plasmodium falciparum proliferation (AID 504749); also: nearly all actives have a fitted effect of over 60% in size;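 as to activity, negative = inhibition: 0% = DMSO vehicle and full inhibition = artemisinin control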
# Settings: P. falciparum in erythrocytes, SYBR Green DNA, 72 h; at 28.7 µM (top of the series); parasite line B
# Method in brief: (§1)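 In a 72 h erythrocytic culture (37 C, humidified, 5% CO2) at 2.5% hematocrit and 0.3% starting parasitemia, compounds were tested; SYBR Green I in detergent lysis buffer stained parasite DNA overnight.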
# Potency is read from the fitted curve at half-maximal effect.
row,Structure (SMILES),"activity, negative = inhibition"
1,O=C(O)c1cc(O)c2c(c1)[C@H]([C@H]1c3cc(C(=O)O)cc(O)c3C(=O)c3c(O[C@@H]4OC(CO)C(O)C(O)C4O)cccc31)c1cccc(O[C@@H]3OC(CO)C(O)C(O)C3O)c1C2=O (some centres not stated),-4.26%
2,CC(C)CN(C[C@@H](OP(=O)(O)O)[C@H](Cc1ccccc1)NC(=O)O[C@@H]1CCOC1)S(=O)(=O)c1ccc(N)cc1,9.93%
3,CCC(C)n1ncn(-c2ccc(N3CCN(c4ccc(OCC5COC(Cn6cncn6)(c6ccc(Cl)cc6Cl)O5)cc4)CC3)cc2)c1=O (configuration not stated),-11%
4,CC(C)CN(C[C@@H](O)[C@H](Cc1ccccc1)NC(=O)O[C@H]1CCOC1)S(=O)(=O)c1ccc(N)cc1,-24.9%

# Test system: 3D7
# Assay: as above
# Settings: P. falciparum in erythrocytes, SYBR Green DNA, 72 h; series mostly up to 28.7 µM
# Method in brief: as §1
row,Structure (SMILES),Potency
1,O=C(O)c1cc(O)c2c(c1)[C@H]([C@H]1c3cc(C(=O)O)cc(O)c3C(=O)c3c(O[C@@H]4OC(CO)C(O)C(O)C4O)cccc31)c1cccc(O[C@@H]3OC(CO)C(O)C(O)C3O)c1C2=O (some centres not stated),inactive
2,CC(C)CN(C[C@@H](OP(=O)(O)O)[C@H](Cc1ccccc1)NC(=O)O[C@@H]1CCOC1)S(=O)(=O)c1ccc(N)cc1,inactive
3,CCC(C)n1ncn(-c2ccc(N3CCN(c4ccc(OCC5COC(Cn6cncn6)(c6ccc(Cl)cc6Cl)O5)cc4)CC3)cc2)c1=O (configuration not stated),3.16 µM (active)
4,CC(C)CN(C[C@@H](O)[C@H](Cc1ccccc1)NC(=O)O[C@H]1CCOC1)S(=O)(=O)c1ccc(N)cc1,inactive

# Test system: 7G8
# Assay: as above
# Settings: P. falciparum in erythrocytes, SYBR Green DNA, 72 h; series mostly up to 28.7 µM
# Method in brief: as §1
row,Structure (SMILES),Potency
1,O=C(O)c1cc(O)c2c(c1)[C@H]([C@H]1c3cc(C(=O)O)cc(O)c3C(=O)c3c(O[C@@H]4OC(CO)C(O)C(O)C4O)cccc31)c1cccc(O[C@@H]3OC(CO)C(O)C(O)C3O)c1C2=O (some centres not stated),inactive
2,CC(C)CN(C[C@@H](OP(=O)(O)O)[C@H](Cc1ccccc1)NC(=O)O[C@@H]1CCOC1)S(=O)(=O)c1ccc(N)cc1,inactive
3,CCC(C)n1ncn(-c2ccc(N3CCN(c4ccc(OCC5COC(Cn6cncn6)(c6ccc(Cl)cc6Cl)O5)cc4)CC3)cc2)c1=O (configuration not stated),3.55 µM (active)
4,CC(C)CN(C[C@@H](O)[C@H](Cc1ccccc1)NC(=O)O[C@H]1CCOC1)S(=O)(=O)c1ccc(N)cc1,10 µM (active)

# Reference: PubChem BioAssay (NCATS)
